{"source": "paper PMC11006913", "assay_in_all_cases": "PBM; 200 nM protein, PBS", "conditions_in_all_cases": "dsDNA, one strand shown", "key": {"PAX4 [1]": {"biological_target": "T1, PAX4 (Homo sapiens, UniProt O43316 9-242, R200K)", "T1 sequence": "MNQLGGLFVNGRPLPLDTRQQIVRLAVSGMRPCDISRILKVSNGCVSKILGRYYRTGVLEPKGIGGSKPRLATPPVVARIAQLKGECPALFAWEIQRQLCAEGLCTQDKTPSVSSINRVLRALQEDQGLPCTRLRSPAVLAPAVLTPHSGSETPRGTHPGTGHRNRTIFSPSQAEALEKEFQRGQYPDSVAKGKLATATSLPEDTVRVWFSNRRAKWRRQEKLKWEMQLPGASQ"}, "PAX4 [2]": {"biological_target": "T2, PAX4 (Homo sapiens, UniProt O43316 9-242)", "T2 sequence": "T1 sequence with K192R"}, "PAX4 [3]": {"biological_target": "T3, PAX4 (Homo sapiens, UniProt O43316 9-242, R200Q)", "T3 sequence": "T1 sequence with K192Q"}, "PAX4 [4]": {"biological_target": "T4, PAX4 (Homo sapiens, UniProt O43316 9-242, F177V)", "T4 sequence": "T1 sequence with F169V, K192R"}, "PAX4 [5]": {"biological_target": "T5, PAX4 (Homo sapiens, UniProt O43316 9-242, F177Y)", "T5 sequence": "T1 sequence with F169Y, K192R"}, "PAX4 [6]": {"biological_target": "T6, PAX4 (Homo sapiens, UniProt O43316 9-242, R227W)", "T6 sequence": "T1 sequence with K192R, R219W"}, "PRRX1 [7]": {"biological_target": "PRRX1 (Homo sapiens, UniProt P54821 80-166, F113S)", "sequence (P54821 80-166 F113S)": "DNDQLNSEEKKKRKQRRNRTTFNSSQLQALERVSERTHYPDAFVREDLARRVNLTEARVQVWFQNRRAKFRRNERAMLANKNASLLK"}, "HOXB6": {"biological_target": "HOXB6 (Homo sapiens, UniProt P17509 132-218, K202E)", "sequence (P17509 132-218 K202E)": "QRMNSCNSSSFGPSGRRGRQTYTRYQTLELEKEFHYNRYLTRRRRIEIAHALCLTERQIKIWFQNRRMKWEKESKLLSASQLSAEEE"}, "ALX3 [8]": {"biological_target": "ALX3 (Homo sapiens, UniProt O95076 139-225, N203Q)", "sequence (O95076 139-225 N203Q)": "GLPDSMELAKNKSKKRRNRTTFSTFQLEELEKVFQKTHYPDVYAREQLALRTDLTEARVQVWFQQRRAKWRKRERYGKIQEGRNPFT"}, "ALX3 [9]": {"biological_target": "ALX3 (Homo sapiens, UniProt O95076 139-225, N203S)", "sequence (O95076 139-225 N203S)": "as the sequence (O95076 139-225 N203Q) above, with Q65S counted along it"}, "PRRX1 [10]": {"biological_target": "PRRX1 (Homo sapiens, UniProt P54821 80-166)", "sequence (P54821 80-166)": "as the sequence (P54821 80-166 F113S) above, with S34F counted along it"}}, "note": "Residue numbers refer to the chain shown, from its start."}
{"sequence": "GCGAATTA", "values": [{"measurement": "binding signal", "setting": "PAX4 [1]", "value": "11.6 upbm affinity estimate (log intensity, higher = more binding, comparable within an allelic series)"}, {"measurement": "binding signal", "setting": "PAX4 [2]", "value": "12.1 upbm affinity estimate (log intensity, higher = more binding, comparable within an allelic series)"}, {"measurement": "binding signal", "setting": "PAX4 [3]", "value": "11.5 upbm affinity estimate (log intensity, higher = more binding, comparable within an allelic series)"}, {"measurement": "binding signal", "setting": "PAX4 [4]", "value": "10.3 upbm affinity estimate (log intensity, higher = more binding, comparable within an allelic series)"}, {"measurement": "binding signal", "setting": "PAX4 [5]", "value": "10.8 upbm affinity estimate (log intensity, higher = more binding, comparable within an allelic series)"}, {"measurement": "binding signal", "setting": "PAX4 [6]", "value": "10.8 upbm affinity estimate (log intensity, higher = more binding, comparable within an allelic series)"}]}
{"sequence": "ATAATTTA", "values": [{"measurement": "binding signal", "setting": "PRRX1 [7]", "value": "11.2 upbm affinity estimate (log intensity, higher = more binding, comparable within an allelic series)"}, {"measurement": "binding signal", "setting": "HOXB6", "value": "10 upbm affinity estimate (log intensity, higher = more binding, comparable within an allelic series)"}, {"measurement": "binding signal", "setting": "ALX3 [8]", "value": "8.61 upbm affinity estimate (log intensity, higher = more binding, comparable within an allelic series)"}, {"measurement": "binding signal", "setting": "PAX4 [4]", "value": "10.8 upbm affinity estimate (log intensity, higher = more binding, comparable within an allelic series)"}, {"measurement": "binding signal", "setting": "PAX4 [5]", "value": "11 upbm affinity estimate (log intensity, higher = more binding, comparable within an allelic series)"}, {"measurement": "binding signal", "setting": "PAX4 [6]", "value": "11 upbm affinity estimate (log intensity, higher = more binding, comparable within an allelic series)"}, {"measurement": "binding signal", "setting": "ALX3 [9]", "value": "8.73 upbm affinity estimate (log intensity, higher = more binding, comparable within an allelic series)"}, {"measurement": "binding signal", "setting": "PRRX1 [10]", "value": "13.2 upbm affinity estimate (log intensity, higher = more binding, comparable within an allelic series)"}]}
{"sequence": "ATAATGCG", "values": [{"measurement": "binding signal", "setting": "PAX4 [1]", "value": "11.6 upbm affinity estimate (log intensity, higher = more binding, comparable within an allelic series)"}, {"measurement": "binding signal", "setting": "PAX4 [5]", "value": "10.9 upbm affinity estimate (log intensity, higher = more binding, comparable within an allelic series)"}, {"measurement": "binding signal", "setting": "PAX4 [6]", "value": "10.9 upbm affinity estimate (log intensity, higher = more binding, comparable within an allelic series)"}]}
{"sequence": "GTGAATTA", "values": [{"measurement": "binding signal", "setting": "PAX4 [1]", "value": "11.6 upbm affinity estimate (log intensity, higher = more binding, comparable within an allelic series)"}, {"measurement": "binding signal", "setting": "PAX4 [2]", "value": "12.2 upbm affinity estimate (log intensity, higher = more binding, comparable within an allelic series)"}, {"measurement": "binding signal", "setting": "PAX4 [3]", "value": "11.5 upbm affinity estimate (log intensity, higher = more binding, comparable within an allelic series)"}, {"measurement": "binding signal", "setting": "PAX4 [4]", "value": "10.5 upbm affinity estimate (log intensity, higher = more binding, comparable within an allelic series)"}, {"measurement": "binding signal", "setting": "PAX4 [5]", "value": "11 upbm affinity estimate (log intensity, higher = more binding, comparable within an allelic series)"}, {"measurement": "binding signal", "setting": "PAX4 [6]", "value": "10.9 upbm affinity estimate (log intensity, higher = more binding, comparable within an allelic series)"}]}
{"sequence": "AATGCGAT", "values": [{"measurement": "binding signal", "setting": "PAX4 [1]", "value": "10.8 upbm affinity estimate (log intensity, higher = more binding, comparable within an allelic series)"}, {"measurement": "binding signal", "setting": "PAX4 [2]", "value": "11 upbm affinity estimate (log intensity, higher = more binding, comparable within an allelic series)"}, {"measurement": "binding signal", "setting": "PAX4 [4]", "value": "10.2 upbm affinity estimate (log intensity, higher = more binding, comparable within an allelic series)"}]}
{"sequence": "CATGTTAG", "values": [{"measurement": "binding signal", "setting": "PAX4 [1]", "value": "10.7 upbm affinity estimate (log intensity, higher = more binding, comparable within an allelic series)"}, {"measurement": "binding signal", "setting": "PAX4 [2]", "value": "10.8 upbm affinity estimate (log intensity, higher = more binding, comparable within an allelic series)"}, {"measurement": "binding signal", "setting": "PAX4 [3]", "value": "10.7 upbm affinity estimate (log intensity, higher = more binding, comparable within an allelic series)"}, {"measurement": "binding signal", "setting": "PAX4 [4]", "value": "10.1 upbm affinity estimate (log intensity, higher = more binding, comparable within an allelic series)"}, {"measurement": "binding signal", "setting": "PAX4 [5]", "value": "10.2 upbm affinity estimate (log intensity, higher = more binding, comparable within an allelic series)"}, {"measurement": "binding signal", "setting": "PAX4 [6]", "value": "10.3 upbm affinity estimate (log intensity, higher = more binding, comparable within an allelic series)"}]}
{"sequence": "ATACATAT", "values": [{"measurement": "binding signal", "setting": "PAX4 [1]", "value": "10.7 upbm affinity estimate (log intensity, higher = more binding, comparable within an allelic series)"}, {"measurement": "binding signal", "setting": "PAX4 [2]", "value": "10.7 upbm affinity estimate (log intensity, higher = more binding, comparable within an allelic series)"}, {"measurement": "binding signal", "setting": "PAX4 [3]", "value": "10.8 upbm affinity estimate (log intensity, higher = more binding, comparable within an allelic series)"}, {"measurement": "binding signal", "setting": "PAX4 [4]", "value": "10.6 upbm affinity estimate (log intensity, higher = more binding, comparable within an allelic series)"}, {"measurement": "binding signal", "setting": "PAX4 [5]", "value": "10.6 upbm affinity estimate (log intensity, higher = more binding, comparable within an allelic series)"}, {"measurement": "binding signal", "setting": "PAX4 [6]", "value": "10.6 upbm affinity estimate (log intensity, higher = more binding, comparable within an allelic series)"}]}
{"sequence": "ATTTAGAG", "values": [{"measurement": "binding signal", "setting": "PAX4 [1]", "value": "10.6 upbm affinity estimate (log intensity, higher = more binding, comparable within an allelic series)"}, {"measurement": "binding signal", "setting": "PAX4 [2]", "value": "10.7 upbm affinity estimate (log intensity, higher = more binding, comparable within an allelic series)"}, {"measurement": "binding signal", "setting": "PAX4 [3]", "value": "10.6 upbm affinity estimate (log intensity, higher = more binding, comparable within an allelic series)"}, {"measurement": "binding signal", "setting": "PAX4 [4]", "value": "10.1 upbm affinity estimate (log intensity, higher = more binding, comparable within an allelic series)"}, {"measurement": "binding signal", "setting": "PAX4 [5]", "value": "10.2 upbm affinity estimate (log intensity, higher = more binding, comparable within an allelic series)"}, {"measurement": "binding signal", "setting": "PAX4 [6]", "value": "10.2 upbm affinity estimate (log intensity, higher = more binding, comparable within an allelic series)"}]}
{"sequence": "CCGGGCTC", "values": [{"measurement": "binding signal", "setting": "PAX4 [1]", "value": "9.24 upbm affinity estimate (log intensity, higher = more binding, comparable within an allelic series)"}, {"measurement": "binding signal", "setting": "PAX4 [2]", "value": "9.31 upbm affinity estimate (log intensity, higher = more binding, comparable within an allelic series)"}, {"measurement": "binding signal", "setting": "PAX4 [3]", "value": "9.36 upbm affinity estimate (log intensity, higher = more binding, comparable within an allelic series)"}, {"measurement": "binding signal", "setting": "PAX4 [4]", "value": "9.17 upbm affinity estimate (log intensity, higher = more binding, comparable within an allelic series)"}, {"measurement": "binding signal", "setting": "PAX4 [5]", "value": "9.16 upbm affinity estimate (log intensity, higher = more binding, comparable within an allelic series)"}, {"measurement": "binding signal", "setting": "PAX4 [6]", "value": "9.23 upbm affinity estimate (log intensity, higher = more binding, comparable within an allelic series)"}]}
{"sequence": "AATTATAC", "values": [{"measurement": "binding signal", "setting": "PRRX1 [7]", "value": "11.1 upbm affinity estimate (log intensity, higher = more binding, comparable within an allelic series)"}, {"measurement": "binding signal", "setting": "HOXB6", "value": "9.99 upbm affinity estimate (log intensity, higher = more binding, comparable within an allelic series)"}]}
{"sequence": "GAGCTCGC", "values": [{"measurement": "binding signal", "setting": "PAX4 [1]", "value": "9.35 upbm affinity estimate (log intensity, higher = more binding, comparable within an allelic series)"}, {"measurement": "binding signal", "setting": "PAX4 [2]", "value": "9.28 upbm affinity estimate (log intensity, higher = more binding, comparable within an allelic series)"}, {"measurement": "binding signal", "setting": "PAX4 [3]", "value": "9.32 upbm affinity estimate (log intensity, higher = more binding, comparable within an allelic series)"}, {"measurement": "binding signal", "setting": "PAX4 [4]", "value": "9.23 upbm affinity estimate (log intensity, higher = more binding, comparable within an allelic series)"}, {"measurement": "binding signal", "setting": "PAX4 [5]", "value": "9.12 upbm affinity estimate (log intensity, higher = more binding, comparable within an allelic series)"}, {"measurement": "binding signal", "setting": "PAX4 [6]", "value": "9.26 upbm affinity estimate (log intensity, higher = more binding, comparable within an allelic series)"}]}
{"sequence": "CCCGCGCG", "values": [{"measurement": "binding signal", "setting": "PAX4 [1]", "value": "9.26 upbm affinity estimate (log intensity, higher = more binding, comparable within an allelic series)"}, {"measurement": "binding signal", "setting": "PAX4 [2]", "value": "9.11 upbm affinity estimate (log intensity, higher = more binding, comparable within an allelic series)"}, {"measurement": "binding signal", "setting": "PAX4 [3]", "value": "9.18 upbm affinity estimate (log intensity, higher = more binding, comparable within an allelic series)"}, {"measurement": "binding signal", "setting": "PAX4 [4]", "value": "9.01 upbm affinity estimate (log intensity, higher = more binding, comparable within an allelic series)"}, {"measurement": "binding signal", "setting": "PAX4 [5]", "value": "9.06 upbm affinity estimate (log intensity, higher = more binding, comparable within an allelic series)"}, {"measurement": "binding signal", "setting": "PAX4 [6]", "value": "9.19 upbm affinity estimate (log intensity, higher = more binding, comparable within an allelic series)"}]}
{"sequence": "AGCGCTGC", "values": [{"measurement": "binding signal", "setting": "PAX4 [1]", "value": "9.36 upbm affinity estimate (log intensity, higher = more binding, comparable within an allelic series)"}, {"measurement": "binding signal", "setting": "PAX4 [2]", "value": "9.27 upbm affinity estimate (log intensity, higher = more binding, comparable within an allelic series)"}, {"measurement": "binding signal", "setting": "PAX4 [3]", "value": "9.34 upbm affinity estimate (log intensity, higher = more binding, comparable within an allelic series)"}, {"measurement": "binding signal", "setting": "PAX4 [4]", "value": "9.36 upbm affinity estimate (log intensity, higher = more binding, comparable within an allelic series)"}, {"measurement": "binding signal", "setting": "PAX4 [5]", "value": "9.24 upbm affinity estimate (log intensity, higher = more binding, comparable within an allelic series)"}, {"measurement": "binding signal", "setting": "PAX4 [6]", "value": "9.35 upbm affinity estimate (log intensity, higher = more binding, comparable within an allelic series)"}]}
